Inhibition data for 1 compound are collected here from ChEMBL document CHEMBL1961873, “Compounds: GSK PKIS; Assays: Nanosyn kinase panel” (2012).

The inhibition is the relative decrease from the control value, in per cent.

Test [1] concerns the target Sphingosine kinase 1 (Homo sapiens) (UniProt Q9NYA1). Particulars: at 1 µM.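 Note: mean SPHK1 inhibition value reported from the GSK PKIS kinase panel screen.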
Test [2] has as its target T1, Sphingosine kinase 2 (Homo sapiens) (UniProt Q9NRA0).
T1 sequence (whole entry): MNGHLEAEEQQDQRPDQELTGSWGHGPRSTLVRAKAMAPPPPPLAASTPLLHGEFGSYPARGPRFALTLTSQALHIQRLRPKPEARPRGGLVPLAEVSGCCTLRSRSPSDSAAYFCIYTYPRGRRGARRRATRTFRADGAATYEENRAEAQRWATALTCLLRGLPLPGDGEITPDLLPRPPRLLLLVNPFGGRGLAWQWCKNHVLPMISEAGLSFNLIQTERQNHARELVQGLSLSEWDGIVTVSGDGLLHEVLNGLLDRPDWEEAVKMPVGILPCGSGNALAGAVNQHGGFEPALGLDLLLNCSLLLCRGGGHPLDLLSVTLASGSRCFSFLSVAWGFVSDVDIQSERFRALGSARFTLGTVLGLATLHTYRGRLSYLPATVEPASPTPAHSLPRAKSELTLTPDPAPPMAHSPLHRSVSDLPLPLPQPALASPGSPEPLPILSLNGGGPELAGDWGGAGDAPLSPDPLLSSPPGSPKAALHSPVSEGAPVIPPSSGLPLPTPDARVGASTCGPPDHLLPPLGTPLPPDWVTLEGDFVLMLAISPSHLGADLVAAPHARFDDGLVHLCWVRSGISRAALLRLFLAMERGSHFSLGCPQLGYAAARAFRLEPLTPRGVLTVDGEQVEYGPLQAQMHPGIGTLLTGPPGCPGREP
Particulars: at 0.1 µM.

Test [3] deals with T1, Sphingosine kinase 2 (Homo sapiens). Particulars: at 1 µM.
Test [4] deals with Casein kinase II subunit alpha (Homo sapiens) (UniProt P68400). Particulars: at 0.1 µM.
Test [5] shares this target. Particulars: at 1 µM.
The target of test [6] is T2, Inhibitor of nuclear factor kappa-B kinase subunit alpha (Homo sapiens) (UniProt O15111).
T2 sequence (whole entry): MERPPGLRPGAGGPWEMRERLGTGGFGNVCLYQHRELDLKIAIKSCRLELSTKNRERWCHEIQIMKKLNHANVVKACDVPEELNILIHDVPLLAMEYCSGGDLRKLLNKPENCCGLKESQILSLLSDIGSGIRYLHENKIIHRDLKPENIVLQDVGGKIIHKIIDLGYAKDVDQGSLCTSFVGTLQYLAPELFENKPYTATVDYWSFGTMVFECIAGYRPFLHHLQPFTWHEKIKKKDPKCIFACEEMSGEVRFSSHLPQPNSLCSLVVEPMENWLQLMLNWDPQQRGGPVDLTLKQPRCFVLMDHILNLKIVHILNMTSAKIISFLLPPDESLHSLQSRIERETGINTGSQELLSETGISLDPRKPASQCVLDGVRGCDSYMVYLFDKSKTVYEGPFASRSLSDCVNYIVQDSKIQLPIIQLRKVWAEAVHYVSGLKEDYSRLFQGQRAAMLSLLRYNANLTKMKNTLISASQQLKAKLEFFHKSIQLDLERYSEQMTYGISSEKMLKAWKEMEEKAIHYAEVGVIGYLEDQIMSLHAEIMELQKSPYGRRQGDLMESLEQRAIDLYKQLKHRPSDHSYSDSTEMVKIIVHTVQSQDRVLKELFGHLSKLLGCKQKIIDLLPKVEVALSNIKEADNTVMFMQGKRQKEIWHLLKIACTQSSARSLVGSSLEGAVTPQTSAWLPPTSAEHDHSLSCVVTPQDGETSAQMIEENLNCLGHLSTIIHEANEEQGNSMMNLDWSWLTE
The conditions noted are these: at 0.1 µM.

Test [7] has as its target T2, Inhibitor of nuclear factor kappa-B kinase subunit alpha (Homo sapiens). Particulars: at 1 µM.
For test [8], the target named is T3, Inhibitor of nuclear factor kappa-B kinase subunit beta (Homo sapiens) (UniProt O14920).
T3 sequence (whole entry): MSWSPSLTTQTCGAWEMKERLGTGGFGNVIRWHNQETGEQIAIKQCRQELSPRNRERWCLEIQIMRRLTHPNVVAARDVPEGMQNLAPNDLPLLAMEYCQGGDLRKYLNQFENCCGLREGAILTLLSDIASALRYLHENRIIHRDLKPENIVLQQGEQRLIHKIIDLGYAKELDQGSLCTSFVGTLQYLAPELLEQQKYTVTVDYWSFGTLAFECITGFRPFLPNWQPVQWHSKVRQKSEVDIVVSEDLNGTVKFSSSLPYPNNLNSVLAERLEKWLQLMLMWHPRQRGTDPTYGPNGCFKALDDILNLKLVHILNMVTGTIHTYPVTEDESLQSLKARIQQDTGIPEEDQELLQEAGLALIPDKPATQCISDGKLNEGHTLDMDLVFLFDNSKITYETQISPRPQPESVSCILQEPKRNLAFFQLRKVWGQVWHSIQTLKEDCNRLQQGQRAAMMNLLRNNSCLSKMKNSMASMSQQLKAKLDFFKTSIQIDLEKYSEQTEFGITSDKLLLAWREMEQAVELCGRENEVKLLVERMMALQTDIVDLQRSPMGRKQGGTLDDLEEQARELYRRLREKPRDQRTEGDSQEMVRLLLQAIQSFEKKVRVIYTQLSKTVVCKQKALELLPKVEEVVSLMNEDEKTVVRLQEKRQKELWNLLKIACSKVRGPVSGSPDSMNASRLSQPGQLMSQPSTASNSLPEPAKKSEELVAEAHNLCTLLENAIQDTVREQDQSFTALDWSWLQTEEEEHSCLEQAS
Particulars: at 0.1 µM.

For test [9], the target named is T3, Inhibitor of nuclear factor kappa-B kinase subunit beta (Homo sapiens). The conditions noted are these: at 1 µM.
The target of test [10] is T4, Inhibitor of nuclear factor kappa-B kinase subunit epsilon (Homo sapiens) (UniProt Q14164).
T4 sequence (whole entry): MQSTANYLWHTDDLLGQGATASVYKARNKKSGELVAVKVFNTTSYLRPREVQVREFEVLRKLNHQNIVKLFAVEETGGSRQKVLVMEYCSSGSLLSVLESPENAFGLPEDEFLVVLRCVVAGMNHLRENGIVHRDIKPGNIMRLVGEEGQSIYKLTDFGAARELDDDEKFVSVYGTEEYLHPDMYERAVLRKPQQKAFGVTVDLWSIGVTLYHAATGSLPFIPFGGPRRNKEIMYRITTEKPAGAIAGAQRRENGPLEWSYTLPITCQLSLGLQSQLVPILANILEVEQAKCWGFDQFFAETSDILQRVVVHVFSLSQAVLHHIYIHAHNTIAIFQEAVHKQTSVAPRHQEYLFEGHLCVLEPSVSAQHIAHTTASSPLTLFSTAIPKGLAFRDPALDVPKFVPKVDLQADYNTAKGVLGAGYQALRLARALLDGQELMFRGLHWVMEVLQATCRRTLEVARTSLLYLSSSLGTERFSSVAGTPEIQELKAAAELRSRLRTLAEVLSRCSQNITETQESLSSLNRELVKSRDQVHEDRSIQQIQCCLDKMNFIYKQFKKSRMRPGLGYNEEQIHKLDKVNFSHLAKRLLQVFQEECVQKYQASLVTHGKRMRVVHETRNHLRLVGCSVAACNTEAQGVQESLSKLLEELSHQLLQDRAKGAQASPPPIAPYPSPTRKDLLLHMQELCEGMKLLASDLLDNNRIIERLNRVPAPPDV
The conditions noted are these: at 0.1 µM.

Test [11] deals with T4, Inhibitor of nuclear factor kappa-B kinase subunit epsilon (Homo sapiens). The conditions noted are these: at 1 µM.
The target of test [12] is T5, Serine/threonine-protein kinase Nek1 (Homo sapiens) (UniProt Q96PY6).
T5 sequence (whole entry): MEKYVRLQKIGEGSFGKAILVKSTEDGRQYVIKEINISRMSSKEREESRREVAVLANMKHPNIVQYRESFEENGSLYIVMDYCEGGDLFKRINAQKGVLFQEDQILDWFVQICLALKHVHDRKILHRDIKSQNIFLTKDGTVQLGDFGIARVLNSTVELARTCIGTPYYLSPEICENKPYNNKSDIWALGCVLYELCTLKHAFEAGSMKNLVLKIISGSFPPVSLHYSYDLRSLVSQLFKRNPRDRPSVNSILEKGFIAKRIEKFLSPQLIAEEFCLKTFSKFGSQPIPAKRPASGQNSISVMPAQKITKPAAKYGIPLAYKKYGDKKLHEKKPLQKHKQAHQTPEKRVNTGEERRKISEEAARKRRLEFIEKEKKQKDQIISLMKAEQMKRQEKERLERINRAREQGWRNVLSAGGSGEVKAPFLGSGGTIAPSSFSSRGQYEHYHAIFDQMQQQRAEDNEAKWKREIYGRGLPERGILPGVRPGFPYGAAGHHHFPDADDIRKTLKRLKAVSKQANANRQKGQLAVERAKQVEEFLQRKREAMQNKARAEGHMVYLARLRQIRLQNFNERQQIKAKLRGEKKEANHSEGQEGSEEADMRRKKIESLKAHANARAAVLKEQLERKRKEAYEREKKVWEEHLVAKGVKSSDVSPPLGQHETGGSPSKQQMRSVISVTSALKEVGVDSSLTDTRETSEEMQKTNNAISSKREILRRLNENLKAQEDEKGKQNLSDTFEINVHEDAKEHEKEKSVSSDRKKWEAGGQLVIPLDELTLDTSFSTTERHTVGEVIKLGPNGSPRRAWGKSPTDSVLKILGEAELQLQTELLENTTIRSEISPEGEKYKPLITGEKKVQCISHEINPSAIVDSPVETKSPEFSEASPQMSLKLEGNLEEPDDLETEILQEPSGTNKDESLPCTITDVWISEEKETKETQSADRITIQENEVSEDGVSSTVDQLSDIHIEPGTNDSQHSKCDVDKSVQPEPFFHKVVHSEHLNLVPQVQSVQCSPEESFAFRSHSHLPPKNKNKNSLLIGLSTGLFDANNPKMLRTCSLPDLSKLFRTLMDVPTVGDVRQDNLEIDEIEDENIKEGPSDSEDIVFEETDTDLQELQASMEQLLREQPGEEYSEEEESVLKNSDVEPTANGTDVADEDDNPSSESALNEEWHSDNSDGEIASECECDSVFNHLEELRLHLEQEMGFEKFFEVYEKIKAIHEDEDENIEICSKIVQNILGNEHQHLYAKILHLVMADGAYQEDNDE
The conditions noted are these: at 0.1 µM.

The target in test [13] is T5, Serine/threonine-protein kinase Nek1 (Homo sapiens). Particulars: at 1 µM.
For test [14], the target named is T6, Serine/threonine-protein kinase Nek2 (Homo sapiens) (UniProt P51955).
T6 sequence (whole entry): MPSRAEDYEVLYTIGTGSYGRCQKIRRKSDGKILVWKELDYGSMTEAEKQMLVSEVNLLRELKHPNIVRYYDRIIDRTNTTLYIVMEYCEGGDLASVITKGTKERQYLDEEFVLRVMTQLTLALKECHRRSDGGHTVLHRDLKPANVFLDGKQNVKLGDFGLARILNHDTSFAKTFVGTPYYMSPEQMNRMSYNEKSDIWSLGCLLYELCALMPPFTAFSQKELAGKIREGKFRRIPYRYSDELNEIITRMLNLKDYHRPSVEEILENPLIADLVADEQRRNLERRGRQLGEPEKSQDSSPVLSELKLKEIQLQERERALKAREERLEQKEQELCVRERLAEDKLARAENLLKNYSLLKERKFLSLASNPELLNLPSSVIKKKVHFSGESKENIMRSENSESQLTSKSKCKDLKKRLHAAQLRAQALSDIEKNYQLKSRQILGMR
Particulars: at 0.1 µM.

In test [15] the target is T6, Serine/threonine-protein kinase Nek2 (Homo sapiens). Particulars: at 1 µM.
In test [16] the target is Serine/threonine-protein kinase Nek6 (Homo sapiens) (UniProt Q9HC98). The conditions noted are these: at 0.1 µM.
The target is the same in test [17]. Particulars: at 1 µM.
In test [18] the target is Serine/threonine-protein kinase Nek7 (Homo sapiens) (UniProt Q8TDX7). The conditions noted are these: at 0.1 µM.
For test [19] the target is unchanged. The conditions noted are these: at 1 µM.
In test [20] the target is T7, Serine/threonine-protein kinase Nek9 (Homo sapiens) (UniProt Q8TD19).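 Note: reported value is the mean percent inhibition of NEK9.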
T7 sequence (whole entry): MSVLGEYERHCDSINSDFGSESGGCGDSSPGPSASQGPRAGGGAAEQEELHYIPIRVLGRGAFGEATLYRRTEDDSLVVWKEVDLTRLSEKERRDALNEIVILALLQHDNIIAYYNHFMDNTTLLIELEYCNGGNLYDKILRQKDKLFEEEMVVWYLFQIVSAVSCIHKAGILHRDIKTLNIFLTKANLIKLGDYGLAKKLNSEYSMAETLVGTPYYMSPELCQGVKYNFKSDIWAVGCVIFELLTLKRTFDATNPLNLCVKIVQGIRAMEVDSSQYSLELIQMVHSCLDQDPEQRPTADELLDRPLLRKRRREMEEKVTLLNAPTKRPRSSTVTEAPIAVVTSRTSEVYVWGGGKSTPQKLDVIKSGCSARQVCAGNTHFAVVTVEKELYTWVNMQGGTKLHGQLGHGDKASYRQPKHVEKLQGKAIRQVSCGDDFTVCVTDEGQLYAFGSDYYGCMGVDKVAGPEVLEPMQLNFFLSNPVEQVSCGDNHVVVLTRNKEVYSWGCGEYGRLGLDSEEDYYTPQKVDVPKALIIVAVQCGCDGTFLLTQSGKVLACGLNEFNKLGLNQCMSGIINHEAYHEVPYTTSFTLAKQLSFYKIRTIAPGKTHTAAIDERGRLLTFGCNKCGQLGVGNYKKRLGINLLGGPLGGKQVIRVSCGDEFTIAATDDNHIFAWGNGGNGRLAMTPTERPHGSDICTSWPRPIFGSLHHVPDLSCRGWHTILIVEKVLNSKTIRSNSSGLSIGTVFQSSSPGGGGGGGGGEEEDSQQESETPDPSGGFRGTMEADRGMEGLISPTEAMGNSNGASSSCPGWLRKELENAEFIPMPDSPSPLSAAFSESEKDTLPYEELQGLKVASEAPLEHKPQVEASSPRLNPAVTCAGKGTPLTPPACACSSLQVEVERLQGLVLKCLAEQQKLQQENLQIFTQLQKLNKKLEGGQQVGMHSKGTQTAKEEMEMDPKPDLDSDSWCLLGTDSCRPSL
The conditions noted are these: at 0.1 µM.

Serine/threonine-protein kinase Nek7 (Homo sapiens), sequence (Q8TDX7 whole entry, looked up): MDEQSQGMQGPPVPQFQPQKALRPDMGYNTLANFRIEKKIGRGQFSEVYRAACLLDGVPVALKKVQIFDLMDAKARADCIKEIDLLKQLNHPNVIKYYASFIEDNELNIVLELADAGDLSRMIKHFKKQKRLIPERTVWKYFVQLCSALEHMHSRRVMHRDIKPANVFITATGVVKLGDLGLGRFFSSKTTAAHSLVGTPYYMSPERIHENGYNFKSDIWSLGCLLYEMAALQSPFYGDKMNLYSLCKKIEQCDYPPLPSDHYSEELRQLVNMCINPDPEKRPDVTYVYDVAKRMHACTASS
Serine/threonine-protein kinase Nek6 (Homo sapiens), sequence (Q9HC98 whole entry): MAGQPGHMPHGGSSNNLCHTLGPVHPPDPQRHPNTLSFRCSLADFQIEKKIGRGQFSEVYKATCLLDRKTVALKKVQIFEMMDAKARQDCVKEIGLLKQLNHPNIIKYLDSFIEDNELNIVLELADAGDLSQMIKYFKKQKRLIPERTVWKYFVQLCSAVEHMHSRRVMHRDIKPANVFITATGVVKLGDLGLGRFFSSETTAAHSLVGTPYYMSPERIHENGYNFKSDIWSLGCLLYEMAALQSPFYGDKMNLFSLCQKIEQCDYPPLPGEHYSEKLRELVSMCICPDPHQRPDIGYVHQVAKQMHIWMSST
Casein kinase II subunit alpha (Homo sapiens), sequence (P68400 whole entry, looked up): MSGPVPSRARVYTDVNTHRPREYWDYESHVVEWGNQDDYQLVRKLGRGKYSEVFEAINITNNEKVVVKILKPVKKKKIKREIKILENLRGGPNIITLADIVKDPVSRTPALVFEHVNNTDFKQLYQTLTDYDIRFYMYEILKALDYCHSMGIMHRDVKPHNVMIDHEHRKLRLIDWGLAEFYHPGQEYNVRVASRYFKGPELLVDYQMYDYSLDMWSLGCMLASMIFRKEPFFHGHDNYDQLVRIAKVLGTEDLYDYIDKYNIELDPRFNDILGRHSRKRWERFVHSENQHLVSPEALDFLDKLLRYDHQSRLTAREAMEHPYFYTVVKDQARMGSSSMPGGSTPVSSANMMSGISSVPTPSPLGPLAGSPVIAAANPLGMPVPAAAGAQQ
Sphingosine kinase 1 (Homo sapiens), sequence (Q9NYA1 whole entry): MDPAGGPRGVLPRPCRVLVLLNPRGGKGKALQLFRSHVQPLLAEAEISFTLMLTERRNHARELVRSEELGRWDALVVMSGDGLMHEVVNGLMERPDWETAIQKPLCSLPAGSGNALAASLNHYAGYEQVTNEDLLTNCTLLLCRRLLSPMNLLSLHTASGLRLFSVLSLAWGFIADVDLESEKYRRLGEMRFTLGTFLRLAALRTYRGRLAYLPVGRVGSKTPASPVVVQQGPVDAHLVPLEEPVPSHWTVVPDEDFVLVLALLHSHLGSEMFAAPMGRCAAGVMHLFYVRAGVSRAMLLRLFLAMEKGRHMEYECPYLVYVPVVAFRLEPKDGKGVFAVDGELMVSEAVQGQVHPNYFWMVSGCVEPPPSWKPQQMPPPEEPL

As for `COc1cccc(-n2cnc3c(N/N=C/c4ccncc4)ncnc32)c1`, the inhibition in test [1] is 0.02%; in test [2] it was 0.58%; in test [3], -0.25%; in test [4], 0.97%; in test [5] it was 10.8%; in test [6], 0.84%. Further, the inhibition in [7] was -1.74%; in test [8] it was 1.12%; in test [9], 3.32%; in test [10] it was 3.81%; in [11], 4.51%; in test [12] it was 0%. The inhibition is 9.07% in test [13]; -1.74% in test [14]; -1.3% in test [15]; 2.37% in [16]; 2.69% in [17]; -0.81% in test [18]. Moreover, the values for the inhibition in test [19] and in test [20] were -2.76% and 0.98%, respectively.
